Laboratory results reported in PubChem BioAssay.
Results filed as inconclusive are left out. The source made the active and inactive calls.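 The calls were made as follows, unless noted: active = cell viability at or below a set limit in both duplicate runs, the limit being the all-compound median minus 4 SD (cut at about 23% in these data, passing the limit was not always enough); inconclusive = no clear call, values can overlap the other calls; inactive = the rest.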

What was measured:
[1] = reducers of endogenous Her2 protein level, primary screen, SKBR3 breast tumor cells, AlphaScreen, ATP viability (AID 461;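 active = Her2 level under about 52% in both replicate screens, with viability over 70% of control, limit read from the data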;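 as to Her2 level: lower value means less Her2 protein in the cells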;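 as to viability: percent of carrier control wells set as 100% viability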); conditions: 18-24 h, measured here: SKBR3 viability, ATP luminescence, at 10 µM
[2] = target: Receptor tyrosine-protein kinase erbB-2 (Homo sapiens) (UniProt P04626); test: as above; conditions: 18-24 h, at 10 µM, stronger effect = lower value
Receptor tyrosine-protein kinase erbB-2 (Homo sapiens), sequence (P04626 whole entry, looked up): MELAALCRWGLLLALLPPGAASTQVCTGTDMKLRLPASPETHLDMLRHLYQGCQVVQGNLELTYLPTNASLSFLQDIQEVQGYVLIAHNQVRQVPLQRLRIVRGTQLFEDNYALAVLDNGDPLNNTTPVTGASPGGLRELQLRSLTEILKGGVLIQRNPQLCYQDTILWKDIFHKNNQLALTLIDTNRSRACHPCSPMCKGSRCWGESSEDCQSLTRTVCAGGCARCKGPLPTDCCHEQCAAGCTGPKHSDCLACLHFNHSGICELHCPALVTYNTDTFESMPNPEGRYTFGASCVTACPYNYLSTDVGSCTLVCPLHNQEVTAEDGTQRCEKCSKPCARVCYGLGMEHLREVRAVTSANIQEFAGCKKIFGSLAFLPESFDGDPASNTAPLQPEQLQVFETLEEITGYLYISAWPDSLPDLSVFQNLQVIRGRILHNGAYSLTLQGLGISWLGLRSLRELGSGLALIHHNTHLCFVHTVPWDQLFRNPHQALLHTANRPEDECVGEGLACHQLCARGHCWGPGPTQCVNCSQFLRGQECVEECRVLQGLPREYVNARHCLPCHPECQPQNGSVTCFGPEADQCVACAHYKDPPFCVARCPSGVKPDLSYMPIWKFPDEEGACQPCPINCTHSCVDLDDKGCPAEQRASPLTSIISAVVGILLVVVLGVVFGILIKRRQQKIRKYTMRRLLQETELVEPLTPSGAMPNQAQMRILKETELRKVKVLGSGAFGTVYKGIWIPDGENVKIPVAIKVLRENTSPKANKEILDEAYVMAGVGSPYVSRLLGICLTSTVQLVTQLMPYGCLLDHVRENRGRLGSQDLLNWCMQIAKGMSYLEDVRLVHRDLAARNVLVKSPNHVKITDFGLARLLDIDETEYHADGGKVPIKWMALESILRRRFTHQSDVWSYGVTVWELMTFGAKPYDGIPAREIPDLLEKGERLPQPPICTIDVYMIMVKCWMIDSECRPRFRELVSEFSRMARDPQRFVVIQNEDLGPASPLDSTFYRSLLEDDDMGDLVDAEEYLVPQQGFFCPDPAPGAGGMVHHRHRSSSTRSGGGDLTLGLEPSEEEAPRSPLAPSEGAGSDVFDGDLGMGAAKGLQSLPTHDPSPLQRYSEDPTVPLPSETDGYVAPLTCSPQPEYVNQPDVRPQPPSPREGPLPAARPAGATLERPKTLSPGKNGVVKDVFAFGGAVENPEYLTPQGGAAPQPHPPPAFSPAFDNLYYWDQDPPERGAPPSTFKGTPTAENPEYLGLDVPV

[3] = SK-BR-3 cell growth inhibitors, pilot screen, 24 h, human (AID 572;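 active = viability at or below 10% of carrier control in both of two separate runs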;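 also: compound exposure lasted between 18 and 24 h rather than exactly 24 h; 100% = carrier-treated control wells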); conditions: SK-BR-3 viability, CellTiter-Glo luminescence, at 10 µM, stronger effect = lower value
[4] = HUVEC growth inhibition – cell-based, human, primary screen (AID 575;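 active = viability at or below 30% in both replicate assays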;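 also: 100% = median of untreated cell wells with 0.1% DMSO on each plate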); conditions: HUVEC proliferation, CellTiter-Glo luminescence, 72 h; at 10 µM; stronger effect = lower value
[5] = growth inhibitors of H69AR lung tumor, primary screen, human, duplicate replicates (AID 580;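 active = viability at or under a set limit in both replicates, limit being median viability minus 3 SD, cut at about 48% in these data, passing the limit was not always enough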;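 also: 100% = mean luminescence of untreated wells and 0% = no signal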); conditions: H69AR lung tumor cells viability, ATP luminescence, 72 h; at 10 µM; stronger effect = lower value
[6] = reversal of MRP1-mediated doxorubicin resistance, pilot screen, H69AR cells, doxorubicin co-treatment (AID 601;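 active = viability loss from added drug above about 55%, and viability with drug at most 40%, in both replicates, limit read from the data, passing the limit was not always enough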); conditions: CellTiter-Glo, 72 h, at 10 µM; for differential viability (reversal): stronger effect = higher value
[7] = 384-well plate pilot, post-Golgi transport modulator project, inhibition of yeast transport mutant growth (AID 636; in the data active = inhibition above about 31%); conditions: absorbance 615 nm, about 18 h, stronger effect = higher value
[8] = growth suppression of yeast trafficking mutant, preliminary HTS, modulators of trafficking downstream of Golgi apparatus project, 1536-format plate, OD 615 nm (AID 637; in the data active = inhibition above about 30%); conditions: yeast transport mutant growth, absorbance 615 nm, 18 h; stronger effect = higher value
[9] = OD615 S. cerevisiae growth inhibition, permissive medium, pilot counter-assay, permissive growth control for S. cerevisiae lifespan shortening project (AID 705;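 active = growth inhibition above 25% in both replicates, a cutoff set 3 SD above the mean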); conditions: OD615, 24 h, at 10 µM, stronger effect = higher value
[10] = Restrictive medium S. cerevisiae growth inhibition, OD615, pilot screen of yeast lifespan reduction project, restrictive growth control (AID 706;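 active = growth inhibition above a set limit, 3 SD over mean compound inhibition, in both replicates, cut at about 43% in these data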;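 also: modified DeaD lifespan yeast strain shifted to restrictive glucose medium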); conditions: OD615, 48 h, at 10 µM, stronger effect = higher value
[11] = viability gain of MRP-1-high H69AR cells under doxorubicin, pilot screen, MRP-1 activator project, CellTiter-Glo, duplicate (AID 807;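 active = viability increase at or above a cutoff of the median across tested compounds plus 3 SD, cut at about 8.5% in these data, passing the limit was not always enough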;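 also: compound pretreatment 18-22 h then 72 h combined with doxorubicin; 0% = doxorubicin alone and 100% = vehicle without doxorubicin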); conditions: H69AR viability with doxorubicin, CellTiter-Glo luminescence; at 10 µM; stronger effect = higher value
[12] = growth suppression of beta-catenin knockout HCT116, pilot screen, human colon tumor cells (AID 823); conditions: CellTiter-Glo, 60 h, at 10 µM, stronger effect = lower value;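 also: 0% = wells killed by 20 µM Hyamine and 100% = untreated DMSO cell wells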
[13] = growth suppression of PTEN-deleted HCT116, pilot screen, cell-based, HCT116 clonal line, CellTiter-Glo (AID 824;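 active = viability at or below 27.92% in each of two runs, the all-compound median minus 4 SD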;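 also: 0% = 20 µM Hyamine control and 100% = vehicle cell control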); conditions: 60 h, at 10 µM, stronger effect = lower value
[14] = inhibitors of the yeast RAM network, pilot screen, dse1pr::URA3 reporter, 5-FOA selection (AID 869;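 active = inhibition over a set limit, the all-compound mean plus 3 SD, in both replicate runs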;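 also: 0% = DMSO wells with no growth and 100% = 10 µM 1-NA-PP1 with full growth; RAM network block rescues cells from 5-FOA so hits raise OD615 growth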); conditions: S. cerevisiae dse1pr::URA3 5-FOA growth, OD615, 2 d; at 10 µM; stronger effect = higher value; strain carries analog-sensitive mutant Cbk1 kinase
[15] = RAM signaling pathway blockade in yeast – S. cerevisiae, Pdr1DBD-CYC8 efflux-inhibited sensitized strain, primary screen (AID 1298;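 active = RAM network inhibition above 8.4% in each of two replicates, 3 SD over the compound average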;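 also: 0% = DMSO untreated cells without growth and 100% = 10 µM 1-NA-PP1 full growth; higher means more yeast growth rescued from 5-FOA killing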); conditions: S. cerevisiae cbk1-as DSE1-URA3 strain, 5-FOA growth OD615, 2 d; at 50 µM; stronger effect = higher value
[16] = H69AR cells + 2 uM doxorubicin, measured here: viability with 2 uM doxorubicin, stronger effect = lower value
[17] = H69AR cells, compound alone cytotoxicity

Q: Which viability [1] does the source give for `C=CCNC(=O)CSc1nc2sc(C)c(C)c2c(=O)[nH]1` here?
A: 96.5%

Q: And the Her2 level [2]?
A: 95.5% (inactive)

Q: What about the viability [3] of the same compound?
A: 96.5% (inactive)

Q: What about the viability [4] of the same compound?
A: 90.1% (inactive)

Q: What about the viability [5] of the same compound?
A: 78.2% (inactive)

Q: What about the differential viability (reversal) ([6]; H69AR cells + 2 uM doxorubicin) of the same compound?
A: -7.53% (inactive)

Q: And the viability [6, 16]?
A: 85.7%

Q: And the viability [6, 17]?
A: 78.2%

Q: And the inhibition [7]?
A: -3.33% (inactive)

Q: What about the inhibition [8] of the same compound?
A: 1% (inactive)

Q: And the growth inhibition [9]?
A: -10.2% (inactive)

Q: What about the growth inhibition [10] of the same compound?
A: -4.47% (inactive)

Q: And the viability increase [11]?
A: -1.02% (inactive)

Q: What about the viability [12] of the same compound?
A: 110% (inactive)

Q: What about the viability [13] of the same compound?
A: 97.1% (inactive)

Q: And the inhibition [14]?
A: 3.06% (inactive)

Q: What about the RAM network inhibition [15] of the same compound?
A: 5.1% (inactive)

Q: Which viability [1] does the source give for `Cc1ccc(SCC(=O)NCCN2C(=O)CSC2=O)c(C)c1` here?
A: 99.5%

Q: What about the Her2 level [2] of the same compound?
A: 110% (inactive)

Q: And the viability [3]?
A: 99.5% (inactive)

Q: What about the viability [4] of the same compound?
A: 92.3% (inactive)

Q: And the viability [5]?
A: 87.7% (inactive)

Q: And the differential viability (reversal) ([6]; H69AR cells + 2 uM doxorubicin)?
A: -1.79% (inactive)

Q: What about the viability [6, 16] of the same compound?
A: 89.5%

Q: What about the viability [6, 17] of the same compound?
A: 87.7%

Q: And the inhibition [7]?
A: 0.52% (inactive)

Q: What about the inhibition [8] of the same compound?
A: -0.83% (inactive)

Q: What about the growth inhibition [9] of the same compound?
A: -14.8% (inactive)

Q: What about the growth inhibition [10] of the same compound?
A: -3.53% (inactive)

Q: What about the viability increase [11] of the same compound?
A: -0.38% (inactive)

Q: And the viability [12]?
A: 111% (inactive)

Q: And the inhibition [14]?
A: 1.09% (inactive)

Q: And the RAM network inhibition [15]?
A: 3.32% (inactive)

Q: With `COc1cccc2c(=O)c3c(cnn3C)n(C)c12` as the compound, how does the viability [1] read?
A: 106%

Q: What about the Her2 level [2] of the same compound?
A: 100% (inactive)

Q: And the viability [3]?
A: 106% (inactive)

Q: What about the viability [4] of the same compound?
A: 84.9% (inactive)

Q: And the viability [5]?
A: 81.9% (inactive)

Q: What about the differential viability (reversal) ([6]; H69AR cells + 2 uM doxorubicin) of the same compound?
A: -10.9% (inactive)

Q: What about the viability [6, 16] of the same compound?
A: 92.8%

Q: What about the viability [6, 17] of the same compound?
A: 81.9%

Q: And the inhibition [7]?
A: -1.97% (inactive)

Q: What about the inhibition [8] of the same compound?
A: 1.27% (inactive)

Q: And the growth inhibition [9]?
A: -1.81% (inactive)

Q: And the growth inhibition [10]?
A: 48.7% (active)

Q: What about the viability increase [11] of the same compound?
A: -5.44% (inactive)

Q: And the viability [12]?
A: 87.1% (inactive)

Q: What about the inhibition [14] of the same compound?
A: 1.5% (inactive)

Q: And the RAM network inhibition [15]?
A: 0.52% (inactive)

Q: With `c1nc(NCC2(N3CCOCC3)CCCCC2)c2ccsc2n1` as the compound, how does the viability [1] read?
A: 82.5%

Q: What about the Her2 level [2] of the same compound?
A: 93% (inactive)

Q: What about the viability [3] of the same compound?
A: 82.5% (inactive)

Q: What about the viability [4] of the same compound?
A: 97.7% (inactive)

Q: What about the viability [5] of the same compound?
A: 98.6% (inactive)

Q: And the differential viability (reversal) ([6]; H69AR cells + 2 uM doxorubicin)?
A: -0.545% (inactive)

Q: And the viability [6, 16]?
A: 99.2%

Q: What about the viability [6, 17] of the same compound?
A: 98.6%

Q: And the inhibition [7]?
A: -5.27% (inactive)

Q: What about the inhibition [8] of the same compound?
A: -2.54% (inactive)

Q: What about the growth inhibition [9] of the same compound?
A: -25.4% (inactive)

Q: What about the growth inhibition [10] of the same compound?
A: 3.08% (inactive)

Q: And the viability increase [11]?
A: -3.33% (inactive)

Q: And the viability [12]?
A: 78.8% (inactive)

Q: And the inhibition [14]?
A: 1.14% (inactive)

Q: And the RAM network inhibition [15]?
A: 8.05% (inactive)

Q: Which results are given for `CCc1ccc(C2CC(c3cccc(OC)c3)n3nc(N)nc3N2)cc1` (stereo not given)?
A: viability [1]: 90%; Her2 level [2]: 92% (inactive); viability [3]: 90% (inactive); viability [4]: 113% (inactive); viability [5]: 105% (inactive); differential viability (reversal) ([6]; H69AR cells + 2 uM doxorubicin): 7.42% (inactive); viability [6, 16]: 97.5%; viability [6, 17]: 105%; inhibition [7]: 2.31% (inactive); inhibition [8]: 4.83% (inactive); growth inhibition [9]: -0.21% (inactive); growth inhibition [10]: 12% (inactive); viability increase [11]: 2.74% (inactive); viability [12]: 93.3% (inactive); viability [13]: 81.1% (inactive); inhibition [14]: 1.21% (inactive); RAM network inhibition [15]: 4.95% (inactive)

Q: With `CC(=O)N1c2c(cc(Br)cc2S(=O)(=O)N2CCN(c3ccccn3)CC2)CC1C` (stereo not given) as the compound, how does the viability [1] read?
A: 80.5%

Q: What about the Her2 level [2] of the same compound?
A: 106% (inactive)

Q: What about the viability [3] of the same compound?
A: 80.5% (inactive)

Q: And the viability [4]?
A: 64.9% (inactive)

Q: And the viability [5]?
A: 86.6% (inactive)

Q: What about the differential viability (reversal) ([6]; H69AR cells + 2 uM doxorubicin) of the same compound?
A: -3.56% (inactive)

Q: And the viability [6, 16]?
A: 90.2%

Q: What about the viability [6, 17] of the same compound?
A: 86.6%

Q: And the inhibition [7]?
A: -1.05% (inactive)

Q: And the inhibition [8]?
A: 24.6% (inactive)

Q: What about the growth inhibition [9] of the same compound?
A: 6.66% (inactive)

Q: What about the growth inhibition [10] of the same compound?
A: 1.97% (inactive)

Q: What about the viability increase [11] of the same compound?
A: 1.49% (inactive)

Q: And the viability [12]?
A: 99.1% (inactive)

Q: What about the viability [13] of the same compound?
A: 95.6% (inactive)

Q: What about the inhibition [14] of the same compound?
A: 0.77% (inactive)

Q: And the RAM network inhibition [15]?
A: 0.3% (inactive)

Q: Which results are given for `CCN(CC)CCCN1C(=O)C(O)=C(C(=O)c2ccco2)C1c1ccc(C)o1` (stereo not given)?
A: viability [1]: 102%; Her2 level [2]: 93.5% (inactive); viability [3]: 102% (inactive); viability [4]: 102% (inactive); viability [5]: 85.4% (inactive); differential viability (reversal) ([6]; H69AR cells + 2 uM doxorubicin): -0.59% (inactive); viability [6, 16]: 86%; viability [6, 17]: 85.4%; inhibition [7]: -6.89% (inactive); inhibition [8]: 7.94% (inactive); growth inhibition [9]: -11.8% (inactive); growth inhibition [10]: 14.4% (inactive); viability increase [11]: -4.15% (inactive); viability [12]: 97.4% (inactive); inhibition [14]: 0.395% (inactive); RAM network inhibition [15]: 3.48% (inactive)
